High-throughput results: PubChem, The Scripps Research Institute Molecular Screening Center
Rows were chosen to be rich in hits. Some 4.5% of all compounds tested hit in one or more screens of this group.
DAX1 inh-1 – DAX1 (NR0B1) inhibition, primary screen; HEK293T StAR-luciferase reporter, SF-1/DAX-1 repression relief; inhibition, % at 6.8 µM; 370,000 tested, 1.1% active;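 active = inhibition above the mean over all tested compounds plus 3 SD, cut at about 3.6% in these data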;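 also: 0% = DAX-1 cells with DMSO and 100% = cells lacking DAX-1 with DMSO; higher inhibition means more luminescence from relief of DAX-1 repression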
DAX1 inh-2 – inhibitors of human orphan nuclear receptor DAX1 (NR0B1); HEK293 Gal4-DAX1 luciferase reporter, luminescence; inhibition, % at 6.75 µM; 340,000 tested, 0.99% active; P51843;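 active = inhibition above the mean over all tested compounds plus 3 SD, cut at about 4.2% in these data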;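 also: 0% = DAX1-transfected cells with DMSO and 100% = empty-vector control cells with DMSO; inhibition shows as a rise in luminescence from relieved DAX1 repression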
Target sequence (P51843 207-470 limits assumed): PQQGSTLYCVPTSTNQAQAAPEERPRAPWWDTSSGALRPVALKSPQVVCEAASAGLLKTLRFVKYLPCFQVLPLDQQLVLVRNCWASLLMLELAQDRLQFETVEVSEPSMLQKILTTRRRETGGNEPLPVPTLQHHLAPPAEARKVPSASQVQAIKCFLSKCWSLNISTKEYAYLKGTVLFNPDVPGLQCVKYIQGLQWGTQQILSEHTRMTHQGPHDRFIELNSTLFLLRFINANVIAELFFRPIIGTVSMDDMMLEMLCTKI
hcDAF12 agonist – H. contortus DAF-12 activation, primary screen; HEK293 hcDAF-12 lit1-tk-luc reporter, luminescence; 0% DMSO, 100% Δ7-dafachronic acid; activation, % at 6.8 µM; 370,000 tested, 1.4% active;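 active = activation above the mean of all tested compounds plus 3 SD, cut at about 5.5% in these data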;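 also: 100% = response to 3 µM Δ7-dafachronic acid high control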
hgDAF12 agonist – activates the H. glycines DAF-12 receptor ligand-binding domain; AID 687014; 370,000 tested, 1.8% active; HEK293 GAL4-hgDAF12 UAS-luciferase reporter, agonist luminescence; normalized to butyrate control; activation, % at 6.8 µM;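 active = activation above a cutoff set at the mean of all screened compounds plus 3 SD, cut at about 10% in these data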;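 also: 0% = DMSO wells and 100% = sodium butyrate wells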
FXN GAA850 act – activators of GAA850 frataxin (FXN) promoter; activation, % at 6 µM; HEK293 lucGAA850 FXN promoter luciferase reporter, 24 h; percent of 10 µM SAHA response; 360,000 tested, 0.56% active; AID 540364;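 active = activation above the average of all compounds screened plus 3 SD, cutoff fixed separately per campaign, cut at about 7.5% in these data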;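 also: 0% = DMSO wells and 100% = 10 µM SAHA wells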
ssDAF12 agonist – activates DAF-12 receptor from parasite S. stercoralis; activation, % at 6.8 µM; 370,000 tested, 1% active; HEK293 ssDAF-12/GRIP1 lit1-tk-luc reporter, luminescence; % of 3 µM dafachronic acid response;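 active = activation above the mean over all tested compounds plus 3 SD, cut at about 0.9% in these data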;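 also: 0% = DMSO-only wells and 100% = 3 µM delta7-dafachronic acid wells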
DAX1 conf – NR0B1 (human) inhibition, confirmation | HEK293T StAR-promoter luciferase reporter, SF-1/DAX-1 repression | inhibition, % at 6.8 µM | 2,400 tested, 87% active | shares compounds with DAX1 inh-1;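 active = inhibition above the average of every tested compound plus 3 SD, cut at about 3.8% in these data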;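 also: 0% = DAX-1 cells with DMSO and 100% = no DAX-1 control cells with DMSO; active compounds raise luminescence by relieving repression of the StAR reporter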
SF1 AF2mut Luc – counter-screen for DAX1 inhibitors: nonselective inhibitors with SF-1 AF2 mutant; HEK293 StAR-luciferase, luminescence; shares compounds with DAX1 inh-1; inhibition, % at 6.8 µM; AID 652136; 2,400 tested, 78% active;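 active = inhibition above the mean of all tested compounds plus 3 SD, cut at about 3% in these data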;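 also: 0% = DAX-1 transfected cells with DMSO and 100% = cells without DAX-1 with DMSO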
LXR ag – LXR-beta agonism as hcDAF-12 counter-screen. shares compounds with hcDAF12 agonist. HEK293 Gal4-LXR tk-luc reporter, luminescence, 24 h; normalized: DMSO 0%, positive control 100%. activation, % at 6.8 µM. 3,400 tested, under 10 active. AID 743027;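 active = mean percent activation of the reporter above a cutoff set as the average over tested compounds plus their standard deviation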
Target sequence (P55055 whole entry, looked up, the tested form may be a part): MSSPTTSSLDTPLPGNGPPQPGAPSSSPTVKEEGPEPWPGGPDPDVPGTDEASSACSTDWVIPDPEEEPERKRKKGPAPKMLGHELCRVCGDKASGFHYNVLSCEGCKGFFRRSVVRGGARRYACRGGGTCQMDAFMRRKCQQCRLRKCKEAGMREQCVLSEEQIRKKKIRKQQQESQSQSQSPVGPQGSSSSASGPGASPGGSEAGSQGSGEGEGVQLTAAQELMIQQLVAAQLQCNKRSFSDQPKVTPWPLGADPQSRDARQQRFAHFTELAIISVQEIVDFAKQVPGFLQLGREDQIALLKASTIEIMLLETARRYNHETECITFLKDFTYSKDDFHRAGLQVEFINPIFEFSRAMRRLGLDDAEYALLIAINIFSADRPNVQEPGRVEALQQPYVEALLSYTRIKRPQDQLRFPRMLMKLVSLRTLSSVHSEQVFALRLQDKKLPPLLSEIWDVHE
hcDAF12 conf – hcDAF-12 agonism, confirmation assay | shares compounds with hcDAF12 agonist | HEK293 hcDAF-12 lit1-tk-luc reporter, luminescence; % of Δ7-dafachronic acid response | activation, % at 6.8 µM | 3,400 tested, 61% active;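 active = mean activation across triplicate tests above the threshold derived from the earlier primary screen, cut at about 5.5% in these data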;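 also: 0% = DMSO only wells and 100% = 3 µM Δ7-dafachronic acid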
hgDAF12 ag – confirmation of H. glycines DAF-12 agonists; 3,300 tested, 80% active; shares compounds with hgDAF12 agonist; HEK293 GAL4-hgDAF12 luciferase reporter, agonist mode; percent of butyrate response; activation, % at 6.8 µM;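 active = mean activation over triplicate wells above the hit cutoff derived from the earlier primary screen, cut at about 11% in these data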;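 also: 0% = DMSO low control and 100% = 2 mM sodium butyrate high control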
LXRb DAF12 ctr – LXR-beta agonism as DAF-12 counter-screen; shares compounds with hgDAF12 agonist; HEK293 Gal4-LXR luciferase reporter, 24 h; activation, % at 6.8 µM; 3,300 tested, under 10 active;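 active = mean activation of the triplicate above a set limit carried over from the primary screen, none filed active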
An asterisk follows results filed as active; . = no result shown.

SMILES	DAX1 inh-1	DAX1 inh-2	hcDAF12 agonist	hgDAF12 agonist	FXN GAA850 act	ssDAF12 agonist	DAX1 conf	SF1 AF2mut Luc	hgDAF12 ag	LXRb DAF12 ctr	others
COc1ccccc1/C=C/C(=O)c1ccc(Cl)cc1	-1	-1	-1	4	3	-1	.	.	.	.
CN1CCC(N[C@@H](Cc2ccccc2)C(=O)NCCCc2ccccc2)(C(=O)NCCc2c[nH]c3ccccc23)CC1	.	.	-1	2	.	-1	.	.	.	.
CC1CCc2sc(C(=O)NCC3CCCO3)cc2C1 (stereo not given)	7.2*	4	3	15*	3	0	9.9*	6.5*	13*	1
CC(NC(=O)/C(C#N)=C/c1ccco1)c1ccccc1 (stereo not given)	0	-2	-1	4	0	-2	.	.	.	.
CCCC(=O)NC(=S)Nc1cccc(Cl)c1N1CCCCC1	-1	1	0	4	3	-1	.	.	.	.
Cc1ccc2c(c1)C(=O)CC(c1ccccc1)S2 (stereo not given)	19*	3	7.7*	20*	5	1.5*	13*	7.4*	19*	1	LXR ag=2;hcDAF12 conf=6.5*
Cc1cccc(NNC(=O)C(=O)NNc2cccc(C)c2)c1	0	.	-1	-1	3	-1	.	.	.	.
CC1CCN(C2=NC(=O)N(c3ccc(Br)cc3)C(=O)C2)CC1	0	.	0	2	.	0	.	.	.	.
O=C(c1cc(-c2ccccc2)on1)N1CCCC1	6.1*	0	4	14*	6	1.3*	11*	4.5*	15*	1
O=C(CCCOc1cccc(Br)c1)NCCOc1ccccc1	0	2	0	1	2	0	.	.	.	.
CC(=O)Oc1ccc2c(=O)c(-c3nc4ccccc4s3)coc2c1	5.7*	0	6.7*	13*	3	0	5.7*	2	9	0	LXR ag=1;hcDAF12 conf=9.0*
COc1ccc2nc(N3CCOCC3)cc(C)c2c1	5.8*	2	4	17*	6	0	12*	6.3*	14*	1
CCOC(=O)c1c(NC(=O)c2cccs2)sc(C(=O)N(C)C)c1C	-1	0	-3	-3	-1	-2	.	.	.	.
O=C(Cc1ccccc1)Nc1ccc(N2CCCCC2)cc1	5.1*	2	5	25*	7	1.7*	14*	7.3*	18*	1
N#Cc1ccc(C(=O)N2CCCCC2c2cc(C(=O)Nc3ccc4c(c3)OCO4)no2)cc1 (stereo not given)	-1	.	-1	-1	-1	-2	.	.	.	.
O=C(c1cc(-c2ccccc2)on1)N1CCN(c2ccccc2)CC1	0	1	-1	0	0	-1	.	.	.	.
Cc1cccc(C(=O)NC2=NCCS2)c1	4.6*	2	2	18*	1	1.2*	13*	8.1*	14*	1
CC(C)(C)c1ccc(C(=O)Nc2ccccc2Cl)cc1	7.7*	5.0*	10*	32*	3	1.5*	16*	6.5*	19*	1	LXR ag=2;hcDAF12 conf=9.4*
Cc1nc(Nc2ccccc2)sc1C(=O)Nc1ccccc1	2	0	0	2	1	0	.	.	.	.
COC(=O)[C@]12C[C@H](CC(=O)NCCC(C)C)C(=O)N(Cc3ccc(Cl)cc3Cl)C1=C[C@H](C(C)(C)C)O[C@@H]2C	-1	.	-1	-1	.	-1	.	.	.	.
Cc1ccc(C)c(NC(=O)CN2C(=O)NC(CCc3ccccc3)C2=O)c1 (stereo not given)	0	1	0	0	0	-1	.	.	.	.
Cc1cc2nc(N3C(=O)CNC3=S)sc2cc1C	6.7*	0	2	17*	7	1.0*	14*	7.0*	13*	1
Cc1ccc(NC(=O)COc2ccccc2[N+](=O)[O-])nc1	4.7*	-1	7.3*	18*	1	1.7*	11*	5.9*	12*	1	LXR ag=2;hcDAF12 conf=9.3*
O=C(NC(=S)Nc1cc([N+](=O)[O-])ccc1O)c1ccc2c(c1)OCO2	10.0*	1	9.2*	16*	-1	0	16*	7.4*	18*	1	LXR ag=2;hcDAF12 conf=9.7*
CC(OC(=O)COc1ccccc1Cc1ccccc1)C(=O)N(C)c1ccccc1 (stereo not given)	-1	0	-1	2	0	-2	.	.	.	.
SMILES	DAX1 inh-1	DAX1 inh-2	hcDAF12 agonist	hgDAF12 agonist	FXN GAA850 act	ssDAF12 agonist	DAX1 conf	SF1 AF2mut Luc	hgDAF12 ag	LXRb DAF12 ctr	others
COc1ccc(-c2nnc(SCC(=O)/C(C#N)=C(\C)N)o2)cc1	4.7*	-1	6.7*	16*	-1	1	13*	4.5*	18*	1	LXR ag=1;hcDAF12 conf=6.9*
COc1ccc(S(=O)(=O)N2CCN(C(=O)c3ccc(COc4ccccc4)o3)CC2)cc1	-2	0	-2	-3	1	-2	.	.	.	.
O=C(/C=C/Nc1ccc(F)cc1F)c1ccco1	7.5*	-1	15*	25*	2	2.1*	7.2*	2	14*	1	LXR ag=2;hcDAF12 conf=20*
CC1CC(C)CN(C(=O)c2cc3ccccc3o2)C1 (stereo not given)	3	0	2	6	2	-1	.	.	.	.
O=C1CNC(=S)N1c1nc(-c2ccccc2)cs1	1	1	5	9	3	-2	.	.	.	.
Cc1ccnc(NC(=O)COc2ccccc2[N+](=O)[O-])c1	4.9*	0	7.4*	14*	2	1.1*	13*	5.2*	12*	1	LXR ag=1;hcDAF12 conf=4
Cc1ccc(C(=O)NNC(=O)c2csc(N3CCOCC3)n2)s1	1	0	-1	3	1	-1	.	.	.	.
Cc1cccc(NC(=O)Nc2nc3ncccn3c2-c2ccccc2)c1	-2	.	-3	1	.	0	.	.	.	.
